# Measured values: PubChem BioAssay (NCI)
# Compounds without any hit were thinned out: in the full panel of roughly 83,000, 20% have a hit.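 Single-concentration screen, 48 h exposure, 96-well plates. Endpoint: percent growth. Below 10 = active.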 Values without a mark were called inactive. Calls of active or inactive are those of the source.
# System: CAKI-1 renal
# Assay: NCI-60 one-dose screen, 48 h (100 = growth as untreated, 0 = no growth, -100 = all killed)
# Details: 10 µM unless noted
# Description: Growth inhibition of the CAKI-1 human tumor cell line is measured as a screen for anti-cancer activity. Cells are grown in 96 well plates and exposed to the test compound for 48 hours. Compounds are tested at a single concentration, which is 10^-5 M for most compounds. The reported endpoint is percent growth (GI% or GIPRCNT), where numbers from 0 - 100% represent growth inhibition, and numbers from -100% - 0 represent cell death. For example, a value of 40 represents 60% growth inhibition. A value of 0 means no net growth occurred over the course of the experiment. A value of -40 indicates 40% of cells at the beginning of the experiment died by the end of the experiment. A value of -100 means all cells are dead at the end of the experiment.
# NCI-60 Human Tumor Cell Lines Screen was performed using the standard one-dose NCI protocol, which is described in more detail at https://dtp.cancer.gov/discovery_development/nci-60/default.htm.
# Compounds with GIPRCNT values below 10 were considered active. Activity score was based on GIPRCNT using the following formula: […]
# Score is 0 for GIPRCNT values of 100 or above, 50 for GIPRCNT values of 0, and 100 for GIPRCNT values of -100.
row,SMILES,growth
1,Cc1ccc(NC(=O)Cn2nncc2CN2C(=O)CSC2=O)cc1C,96.8%
2,CSC1=NC(=Nc2c(C)cccc2C)C2(CCC(C(C)(C)C)CC2)N1c1ccc(Cl)cc1 (stereo not given),12%
3,[O-]/[N+](=C\c1ccccc1)CC1(O)CCCCC1,104%
4,Cc1ccc2cc3c(NC(=O)c4cccnc4)nn(C)c3nc2c1,85.7%
5,CCCCCc1c(C)[nH]c(/C=C2\N=C(c3ccc[nH]3)C=C2CC)c1C,-82.1% (active)
6,COc1cc(Nc2ccnc3ccc(Br)cc23)cc(OC)c1OC,31.9%
7,COc1cc2nccc(Oc3ccc(NC(=O)C4(C(=O)Nc5ccc(F)cc5)CC4)cc3)c2cc1OC(=O)c1ccc(N)cc1,20.9%
8,Cc1c(C)c(C)c([N+](=O)[O-])c([N+](=O)[O-])c1C,90.8%
9,C#CC[C@@H]1C[C@]2(C)[C@H]3CC[C@@H]4[C@H]5C(C(=C)C)CC[C@]5(C(=O)NCCCCCCCCN)CC[C@@]4(C)[C@]3(C)CC[C@H]2C(C)(C)[C@H]1OC(C)=O (stereo not given in full),69.9%
10,CCn1c(CN2CCN(Cc3ccccc3)CC2)nc2cc(NC(=O)c3cccs3)ccc21,-92.5% (active)
11,CC[C@H](Nc1nc(N)nc(C2CC2)c1C#N)c1nc2cccc(NCc3ccc(C(=O)NO)cc3)c2c(=O)n1-c1ccccc1,-44.5% (active)
12,C/C(=C\C(=N\N=C(N)N)c1ccc(Cl)cc1)c1ccc(Cl)cc1,-58.4% (active)
13,OC(c1cc2c(Cl)cc(Cl)cc2c2cc(C(F)(F)F)ccc12)C1CCCCN1 (stereo not given),-62.5% (active)
14,COc1ccc(C2C3CCc4ccccc4C3=NN2C(=O)c2cc(OC)c(OC)c(OC)c2)cc1O (stereo not given),101%
15,Cc1cc(-c2nnc(/C=C/c3ccc4c(c3)OCO4)o2)n[nH]1,59.8%
16,COc1cc(/C=C2\C(=O)Nc3ccc(N(C)C)cc32)cc(OC)c1OC,22.2%
17,CC(C)OC(=O)c1ccc([N+](=O)[O-])cc1,103%
18,Cc1ccccc1CNc1ncnc2[nH]ncc12,69%
19,C=CCOc1c(Br)cc(Br)cc1Br,76.5%
20,CCCCCCCCCCCC1=NC(C)(C)CN1C(C)(C)CO,63.2%

row,SMILES,growth
1,CCCCCCCCNC(C)C(O)c1ccc(SC(C)C)cc1 (stereo not given),-56.8% (active)
2,COc1ccc(/C(=C\c2cc(OC)c(OC)c(OC)c2)C(=O)Nc2nc3ccc(Cl)cc3s2)cc1,83.2%
3,C/C(=N\NC(=S)Nc1ccccc1)c1ccccn1,6.16% (active)
4,Fc1ccc2c(CN3CCO[C@H](COc4cccc(Cl)c4)C3)c[nH]c2c1,65.3%
5,ClCc1cccc(CSc2ncnc3c2ncn3Cc2cccc(CCl)c2)c1,96.4%
6,C=C1NC(=O)C(C(C)CC)NC(=O)C2CSCC(NC(=O)CCC(=O)O)C(=O)NC(Cc3ccccc3)C(=O)NC(C)C(=O)NC(CC(C)CC)C(=O)NC(C(=O)NC(Cc3ccccc3)C(=O)N3CCCC3C(=O)N2)C(C)OC(=O)C(CO)NC(=O)C(C(O)COC)N(C)C(=O)C(C(C)C)NC(=O)C(CC(C)CC)NC1=O (stereo not given),33.1% [6 µM]
7,CCN1CCN(Cc2ccc(NC(=O)c3nc4ccc5[nH]ncc5c4c4c3CCCC4)cc2C(F)(F)F)CC1,-11.7% (active)
8,Cc1cccc(C(=O)O)n1,69.8%
9,CCC(=O)NC(O)C(Cl)(Cl)C(C)Cl (stereo not given),99.4%
10,CCN(CC)CCCCCCCNc1cc(OC)cc2c(C)ccnc12,94%
11,O=C1c2ccccc2C2N1CCC1CCc3ccccc3N12 (stereo not given),88.4%
12,COc1ccc(-c2[nH]nc(N)c2-c2cc(OC)c(OC)c(OC)c2)cc1,5.73% (active)
13,COc1cccc2nc(Nc3cccc(NC(=O)c4ccc(N5CCN(C)CC5)c(C(F)(F)F)c4)c3)ccc12,24.8%
14,COc1ccc(/C=c2\c(=O)n(-c3ccccc3)c3nn4c(=O)c(=O)[nH]nc4n23)cc1,90.4%
15,C/C(=N\OC(=O)Nc1cccc(Cl)c1)c1ccccc1,106%
16,Nc1nc2c(c3ncccc13)C(c1ccccc1)Cc1ncccc1-2 (stereo not given),77.2%
17,CC1=C(C(=O)Nc2ccc(F)cc2)C(c2ccccc2)C2=C(CC(C)(C)CC2=O)N1 (stereo not given),64.3%
18,CCN(CC)CCNc1c(C)cc(CO)c(Cl)c1C,104%
19,COc1ccc(C2C=C(c3ccc(Cl)cc3)N=C3SC=CN32)cc1 (stereo not given),101%
20,NC(N)=N/N=C/c1ccccc1,86.9%
